From PubChem BioAssay
The list is not random: actives were taken first. Their share in the collection is about 1.5%.
Ins promoter up: MIN6 insulin promoter up-regulation. 0.3% of 190,000 active. MIN6 insulin promoter-GFP reporter, high-content imaging; stronger effect = higher value. z-score at 5 µM. AID 1625;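 active means z-score above 3 at 5 µM with at least 500 cells counted in the well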
S1P4 antagonist: human S1P4 receptor antagonism. inhibition, % at 4.98 µM. O95977. S1P4-expressing cells, antagonist mode, reporter read-out. 0.26% of 220,000 active; in the data active means inhibition above about 29%
INS promoter inh: TRM-6 insulin promoter activity inhibition | 0.9% of 130,000 active | inhibition, % at 2 µM | TRM-6 cells (human fetal islet line), insulin promoter-eGFP reporter, imaging; reporter expression induced with tamoxifen;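 active means inhibition above the mean plus 3 SD, with well images judged a real hit on visual review, cut at about 60% in these data, passing the limit was not always enough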
S1P3 antag: blocks the human S1P3 receptor | Q99500 | CHO S1P3 NFAT-BLA reporter, FRET fluorescence, antagonist mode | inhibition, % at 4.98 µM | 0.27% of 170,000 active | AID 485;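 active means inhibition above the plate cutoff, the mean inhibition of test wells on that plate plus 3 SD, cut at about 28% in these data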;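 further: cells challenged with S1P at its EC80 of 0.8 µM; blue over green emission ratio from cleaved BLA substrate after 4 h stimulation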
Target sequence (Q99500 whole entry, looked up): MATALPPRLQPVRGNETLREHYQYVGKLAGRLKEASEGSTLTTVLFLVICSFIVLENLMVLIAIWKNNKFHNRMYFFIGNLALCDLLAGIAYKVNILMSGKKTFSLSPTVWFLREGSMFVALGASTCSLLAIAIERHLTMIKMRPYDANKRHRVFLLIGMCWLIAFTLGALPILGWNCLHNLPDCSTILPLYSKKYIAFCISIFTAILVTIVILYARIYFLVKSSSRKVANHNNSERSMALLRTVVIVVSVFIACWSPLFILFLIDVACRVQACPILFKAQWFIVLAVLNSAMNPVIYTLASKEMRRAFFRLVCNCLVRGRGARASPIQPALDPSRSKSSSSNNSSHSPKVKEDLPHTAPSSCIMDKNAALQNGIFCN
Hsp70 activator: transcriptional activators of Hsp70 | HeLa Hsp70 promoter luciferase reporter, luminescence; scaled: vehicle 0, proteasome-inhibitor control 100% | activation, % at 10 µM | 0.04% of 200,000 active;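 active means activation above the mean across all tested compounds plus 3 SD, cutoff set per campaign, cut at about 5.5% in these data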
S1P4 ag: activates the human S1P4 receptor. activation, % at 4.98 µM. 0.35% of 220,000 active. AID 1509. O95977. S1P4-expressing cell line, agonist reporter assay; in the data active means activation above about 11%
Large screens that a line does not name were inactive.

O=C(Nc1nnc(-c2ccc(Cl)s2)o1)C1CC1	none (no result: Ins promoter up)
Cc1cccnc1NC(=O)Nc1cccc(C(F)(F)F)c1	none (no result: Ins promoter up)
Cc1cccc(/C=N/NC(=O)c2cc3c(s2)-c2ccccc2CC3)c1	none (no result: S1P3 antag)
CCOc1ccc(C2C=C(c3ccc(F)cc3)Nc3ncnn32)cc1 (stereo not given)	none
COc1cccc(-n2c(SCC(=O)N3CCOCC3)nnc2-c2c[nH]c3ccccc23)c1	S1P3 antag 52.6 (no result: INS promoter inh)
CCn1cc(/C=C/C(=O)NCc2c(C)nn(C)c2C)cn1	none (no result: S1P3 antag)
CCOC(=O)N1CCN(C(=O)C2c3cc(OC)c(OC)cc3C(=O)N3CCc4ccccc4C23)CC1 (stereo not given)	INS promoter inh 80.0 (no result: Ins promoter up)
Cc1cc(NCCO)nc(-n2nc(C)cc2C)n1	INS promoter inh 79.5 (no result: S1P3 antag)
NC(=O)CSC1=Nc2ccccc2C2=NC(c3ccccc3)C(=O)N12 (stereo not given)	INS promoter inh 78.6
CC(C)=CC1C(C(=O)Nc2ccc(Br)cn2)C1(C)C (stereo not given)	S1P3 antag 70.9 (no result: INS promoter inh)
CC1CN(C)C(C)C/C1=N\Oc1ccc([N+](=O)[O-])cc1 (stereo not given)	none
O=C(Nc1ccc(Cl)cc1)/C(=C/c1ccc([N+](=O)[O-])cc1)c1nc2ccccc2s1	none (no result: INS promoter inh)
O=C(COC(=O)c1ccc2c(c1)C(=O)N(CCc1ccccc1)C2=O)Nc1ccc(OC(F)F)cc1	none (no result: Ins promoter up)
O=C(/C=C/Nc1ccc(Br)cc1F)c1ccco1	none
Cc1nn(C)c(C)c1CNC(=O)/C=C/c1ccccc1F	INS promoter inh 71.4
COc1ccc(N2CCN(C(=O)CCCSc3nc4ccccc4[nH]3)CC2)cc1	none (no result: S1P3 antag)
Cc1cc(N)n2ncc(-c3ccc(Cl)cc3)c2n1	none (no result: S1P3 antag)
Cc1cc(C(=O)Nn2cnc3ccccc3c2=O)ccc1[N+](=O)[O-]	none (no result: INS promoter inh)
CC(C)N1CC(C(=O)Nc2nc3ccccc3s2)CC1=O (stereo not given)	INS promoter inh 75.0 (no result: Ins promoter up)
CC(=O)Oc1ccc2c(c1)O/C(=C\c1ccncc1)C2=O	none (no result: INS promoter inh, Hsp70 activator)
COc1cccc(SCC2CSc3nc4ccccc4c(=O)n32)c1 (stereo not given)	none
CC1(C)CC(CC(=O)Nc2ccc([N+](=O)[O-])cc2)C(=O)O1 (stereo not given)	none (no result: S1P3 antag)
COc1ccc(CN2CCN(Cc3csc(C(C)=O)c3)CC2CCO)c(C)c1C (stereo not given)	none
Clc1ccc(Nc2ncn[nH]2)c(Cl)c1	INS promoter inh 65.7
COc1ccc(NC(=O)CC2S/C(=N\c3nccs3)N(C)C2=O)cc1 (stereo not given)	none (no result: INS promoter inh)
CC(=Nc1ccc(C)cc1C)c1sc2ccccc2c1O	Ins promoter up 3.96 (no result: INS promoter inh)
CC(C)C(=O)N1CCN(c2ccc(NC(=O)c3ccc(Br)o3)cc2)CC1	none
COc1ccc(N2CC(C(=O)OCC(=O)NCc3ccccc3)CC2=O)cc1 (stereo not given)	none (no result: S1P3 antag)
O=C(NCC1CCCO1)C1CCN(S(=O)(=O)N2CCCC2)CC1 (stereo not given)	Ins promoter up 3.58 (no result: INS promoter inh)
CCc1nc2oc3cc(OC)ccc3c(=O)c2c(=O)n1Cc1ccccc1	INS promoter inh 66.7 (no result: S1P3 antag)
CS(=O)(=O)N(C(=O)NC(=O)NC12CC3CC(CC(C3)C1)C2)C1CCCCC1	none (no result: INS promoter inh)
Cc1ccc(NC(=S)N(CCN(C)C)C(C)c2ccco2)c(C)c1 (stereo not given)	none (no result: INS promoter inh, Hsp70 activator)
Cc1cc(C)n(C(=O)CCC2COc3ccccc3O2)n1 (stereo not given)	Ins promoter up 3.53
CC1Cc2ccccc2N1C(=O)C12CCC(C)(C(=O)C1)C2(C)C (stereo not given)	INS promoter inh 94.6
OC(CNCCc1ccc(Cl)cc1)COc1ccc2ccccc2c1 (stereo not given)	none (no result: INS promoter inh)
CCCCOc1ccc(S(=O)(=O)Nc2cc(OC)ccc2OC)cc1	S1P3 antag 54.6
CCCN(CCC)S(=O)(=O)c1ccc(C(=O)OCCN2C(=O)c3cccc4c(N5CCOCC5)ccc(c34)C2=O)cc1	Ins promoter up 6.18
COCCCNC(=O)c1c(NC(=O)C2COc3ccccc3O2)sc2c1CCCC2 (stereo not given)	INS promoter inh 87.1 (no result: Ins promoter up, S1P3 antag)
CC(=O)Nc1sc(N/N=C\c2ccco2)nc1-c1cccs1	none
Cc1ccccc1NCC(=O)N/N=C/c1c[nH]c2ccccc12	Ins promoter up 4.05 (no result: INS promoter inh)
O=C(/C=C/c1ccccc1)c1ccccc1	none (no result: Ins promoter up)
CCOC(=O)C1(CCCc2ccccc2)CCN(C(=O)C2=C(C)OCCO2)CC1	none (no result: INS promoter inh)
COC(=O)C(C)N1C(=O)S/C(=C/c2cc(C)n(C(C)C)c2C)C1=O (stereo not given)	none (no result: Ins promoter up, S1P3 antag)
COc1ccc(NC(=O)Cc2ccccc2)cn1	none
Cc1nc2c([nH]c3ccccc32)c(=O)n1N	INS promoter inh 100.0
O=C(/C=C/c1ccc(N2CCCCC2)c([N+](=O)[O-])c1)c1ccc(O)cc1	INS promoter inh 83.3
CC(C)OC(=O)c1c2c(n3ccccc13)C(=O)c1ccccc1C2=O	Ins promoter up 11.7 (no result: INS promoter inh)
O=c1c2[nH]c3ccc(Br)cc3c2ncn1CCCn1ccnc1	INS promoter inh 78.8
CC1=CC(=O)C=C(C)C1=NOc1ccc([N+](=O)[O-])cc1	INS promoter inh 100.0
COc1ccc(-n2nnnc2SCC(=O)c2ccc3c(c2)OCCO3)cc1	INS promoter inh 79.3 (no result: Ins promoter up, S1P3 antag)
CC(C)OP(=O)(OC(C)C)C(C)NC(=O)Cc1ccccc1 (stereo not given)	INS promoter inh 81.8
CCn1c(=O)c2c(nc(SCc3ccccn3)n2C)n(C)c1=O	none
Cc1ccc(NC(=O)/C(C#N)=N/Nc2ccc(C(=O)O)cc2)c(C)c1	none (no result: INS promoter inh, Hsp70 activator)
O=C(O)c1cc(-c2ccco2)nc2ccc(Br)cc12	INS promoter inh 76.9
CCN(CC)C(c1ccc(F)cc1)c1nnnn1CC1CCCO1 (stereo not given)	INS promoter inh 92.9 (no result: S1P3 antag)
COc1cccc(NC(=O)N2CCN(c3nnnn3-c3ccccc3)CC2)c1	Ins promoter up 3.09 (no result: INS promoter inh)
Cc1noc(C)c1S(=O)(=O)N1CCC(C(=O)N2CCN(C3CCCC3)CC2)CC1	Ins promoter up 3.05 (no result: INS promoter inh, S1P3 antag)
COC(=O)C1(Cc2ccc(O)c(CC3OC3(C)C)c2)OC(=O)C(O)=C1c1ccc(O)cc1 (stereo not given)	none (no result: S1P4 antagonist, INS promoter inh, S1P3 antag, Hsp70 activator, S1P4 ag)
COc1ccc(/C=N/OCC(=O)N=Nc2c(O)[nH]c3ccc(Br)cc23)cc1	INS promoter inh 80.0 (no result: Ins promoter up)
O=C(COC(=O)c1ccco1)NCC1CCCO1 (stereo not given)	Ins promoter up 3.04
CCCCn1cnc2c([nH]c3ccccc32)c1=O	INS promoter inh 81.6 (no result: S1P3 antag)
O=C(OCc1ccc([N+](=O)[O-])cc1)C1CC(=O)N(c2ccccc2)C1 (stereo not given)	INS promoter inh 78.6 (no result: S1P3 antag)
Cc1cc(N)n2ncc(-c3ccc(F)cc3)c2n1	INS promoter inh 88.6 (no result: Ins promoter up, S1P3 antag)
CCC(C(=O)OC)(C(=O)OC)c1ccc([N+](=O)[O-])cc1	none (no result: INS promoter inh)
CCS(=O)(=O)N1CCC(C(=O)NCC2CCCO2)CC1 (stereo not given)	none (no result: INS promoter inh)
COC(=O)c1nnn(CC(=O)NC(=O)Nc2cccc(Cl)c2C)c1C(=O)OC	none
COc1ccc(NC(=O)N2CCN(c3cccc(C(F)(F)F)c3)CC2)cc1	INS promoter inh 75.3 (no result: Ins promoter up)
COc1cccc(-c2cc(C(=O)N3C(C)CCCC3C)no2)c1 (stereo not given)	none (no result: S1P3 antag)
